High-throughput results (PubChem BioAssay)
Most compounds without a hit are left out; they make up all but 4.6% or so of the library.
D1 antag: Antagonist of Human D 1 Dopamine Receptor: qHTS; AID 504652, 2011; HEK293 TREx D1 cells, calcium flux, dopamine EC80; hits give low values; D(1A) dopamine receptor (Homo sapiens), P21728; activity change, negative = inhibition, % at 10 µM; hit rate 3.2% among 360,000; in the data active means activity change below about -30%; further: on the % scale 0 is the no-effect control and ±100 the full control effect
Target sequence (P21728 whole entry, looked up): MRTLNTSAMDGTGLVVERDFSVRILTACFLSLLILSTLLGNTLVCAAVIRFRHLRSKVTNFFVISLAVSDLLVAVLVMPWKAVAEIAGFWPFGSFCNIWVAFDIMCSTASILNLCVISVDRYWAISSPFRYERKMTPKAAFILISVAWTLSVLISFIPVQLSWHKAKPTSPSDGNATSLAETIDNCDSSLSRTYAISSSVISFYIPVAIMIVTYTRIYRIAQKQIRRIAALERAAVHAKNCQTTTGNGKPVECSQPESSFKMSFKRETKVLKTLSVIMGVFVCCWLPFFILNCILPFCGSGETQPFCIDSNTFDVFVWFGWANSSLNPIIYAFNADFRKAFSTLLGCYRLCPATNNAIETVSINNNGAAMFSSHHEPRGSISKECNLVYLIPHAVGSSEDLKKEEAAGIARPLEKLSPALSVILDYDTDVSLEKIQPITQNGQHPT
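Calcium flux readout: force-coupled, inducible Hek293 Trex D1 line, cells induced overnight at 30 C with tetracycline, dye-loaded 30–90 min at RT. Antagonism scored against EC80 dopamine challenge given 180 s after compound.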
TRHR enhancer: qHTS for Small Molecule Agonists and Allosteric Enhancers of Human TRH Receptor: Primary Screen for Enhancers. hit rate 0.66% among 360,000. TRHR cells, fluo-8 calcium fluorescence, EC20 TRH enhancement. Thyrotropin-releasing hormone receptor (Homo sapiens), P34981. enhancement, % at 2 µM; in the data active means enhancement above about 30%; further: 0% is about no effect
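Enhancer read-out: after compound pinning and an initial kinetic agonist-mode read, an EC20 of TRH (10 nM final) was injected and fluo-8 calcium signal (Ex 480/Em 530) followed at 1 s/cycle for 100 cycles in TRHR-expressing cells.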
D1 agonist: Allosteric Agonists of the Human D1 Dopamine Receptor: qHTS. activation, % at 2 µM. AID 504660, 2011. HEK293 T-REx D1 cells, calcium flux, agonist mode. D(1A) dopamine receptor (Homo sapiens), P21728. hit rate 1% among 360,000; further: 0% is about no effect
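Agonism was scored from calcium flux recorded over 180 s (1 read/s) after pintool compound addition, following a 10-cycle baseline. Cells were inducible force-coupled HEK293 TREx D1, plated overnight at 30 C and loaded with no-wash calcium dye.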
D1 PAM: Potentiators of Human D1 Dopamine Receptor: qHTS | D(1A) dopamine receptor (Homo sapiens), P21728 | HEK293 TREx D1 cells, calcium flux, dopamine EC20 potentiation | potentiation, % at 10 µM | hit rate 0.036% among 360,000; in the data active means potentiation above about 30%; further: 0% is about no effect
TRHR ag: qHTS for Small Molecule Agonists and Allosteric Enhancers of Human TRH Receptor: Primary Screen for Agonists; Thyrotropin-releasing hormone receptor (Homo sapiens), P34981; TRHR cells, calcium flux fluo-8, FDSS agonist mode; activation, % at 2 µM; hit rate 0.18% among 360,000; AID 493084, 2011; further: 0% is about no effect
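TRHR-expressing cells loaded with fluo-8 calcium dye; 23 nL library compound pin-transferred, kinetic FDSS fluorescence (Ex 480/Em 530) recorded about 180 s for agonist-induced calcium release, before a 10 nM TRH EC20 addition for potentiator mode.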
Starred values were filed as active, the others as inactive; . = not tested or not shown. Unless noted, no stated cut-off is given here; in the data, active means activation above about 30%; inactive means the rest.

SMILES | D1 antag | TRHR enhancer | D1 agonist | D1 PAM | TRHR ag
NC(=O)CSc1nnc(Cc2csc(Nc3ccccc3)n2)n1Cc1ccccc1 | 10.6 | -3.7 | 0.6 | -4.0 | -0.1
O=C(O)Cn1cc(/C=N/NC(=O)c2cc3cc(Br)ccc3o2)c2ccccc21 | -33.1* | -4.9 | 0.7 | 4.3 | 0.4
CCCSC1=N/C(=C/c2ccsc2)C(=O)N1c1ccccc1 | -38.3* | -1.3 | 12.6 | -13.4 | 1.0
CN(CCOc1ccccc1)C(=O)C1CCN(C(=O)c2ccc(Cl)cc2)CC1 | -3.3 | 2.7 | 4.4 | -12.7 | -1.5
CCOc1ccc(Nc2oc(-c3ccc(COc4ccc(C)cc4)o3)nc2C#N)cc1 | 1.3 | 15.5 | -2.1 | -0.9 | 1.0
COc1cccc(N2CCN(c3c4c(nc5ncnn35)CCC4)CC2)c1 | -30.4* | -7.4 | 4.9 | -7.0 | -0.3
O=C1C(Cl)=C(N2CCOCC2)C(=O)N1c1cccc(C(F)(F)F)c1 | -33.6* | 1.0 | 3.5 | -6.1 | -0.2
CCOC(=O)Cc1csc(N/N=C/c2cccc([N+](=O)[O-])c2)n1 | -5.0 | 13.3 | -0.2 | -6.3 | -0.5
CCc1cc2c(=O)c(-c3nc(C)cs3)coc2cc1OC(C)C(=O)NCCO (centres undefined) | -33.2* | -5.8 | -0.1 | -2.4 | -0.2
CCSC1=N/C(=C/c2ccsc2)C(=O)N1c1ccccc1 | -72.0* | -2.1 | 5.2 | -11.5 | 0.3
O=C1CC(c2ccccc2)Cc2[nH]c(=O)c(-c3nc(-c4ccc(Cl)c(Cl)c4)cs3)cc21 (centres undefined) | 8.6 | 0.5 | -0.6 | 0.5 | 1.4
C=CCC(CC=C)(CNC(=O)C(=O)Nc1ccc(C(=O)OCC)cc1)c1ccccc1 | 4.9 | 7.4 | 15.0 | -1.5 | 4.5
Cc1c(C(=O)NCc2ccc(F)cc2)sc2nc(-c3ccc(F)cc3)cn12 | -50.3* | -0.1 | 3.6 | -4.7 | 0.1
Cc1cc(Oc2ccc(=O)n(C)n2)nc(SCC(N)=O)n1 | 24.7 | -3.1 | 3.6 | -7.1 | 0.4
COCCNC(=O)C(c1ccc(C)o1)N(Cc1ccc(OC)cc1)C(=O)Cn1nnc2ccccc21 (centres undefined) | -11.4 | -0.7 | 56.3* | -8.8 | 0.3
N#Cc1ccc(-c2ccc(OCC(=O)NCCc3ccccc3)cc2)cc1 | -47.7* | -0.1 | 35.8* | -7.1 | -2.3
O=C(N1CCc2cc([S+](=O)([O-])N3CCN([S+](=O)([O-])c4c(F)cccc4F)CC3)ccc2C1)C(F)(F)F | 1.1 | 1.4 | 2.0 | 1.6 | 1.3
COCCCNc1nc2c(S(=O)(=O)c3ccccc3)nnn2c2ccc(Cl)cc12 | -16.0 | -5.1 | 0.9 | -3.8 | 0.2
Cc1ccc(N2CCN(C(=O)CCc3nc4ccccc4[nH]3)CC2)c(C)c1 | -34.7* | -13.4 | 5.8 | 1.9 | 0.4
CC(=O)c1ccc(NC(=O)c2cccc(NC(=O)N3CCSc4ncccc43)c2)cc1 | -18.8 | 4.0 | 3.2 | -3.1 | 0.3
O=C(CCN1C(=O)CSc2ccccc21)Nc1ccc(C(F)(F)F)cc1 | -31.3* | 0.5 | 5.8 | 3.7 | -0.3
Cc1nc(SCCC(=O)O)c2ccccc2n1 | -1.9 | 8.8 | 1.4 | -3.8 | 0.3
Cc1cc(NC(=O)Nc2ccc(Cl)c(Cl)c2)n(-c2ccccc2)n1 | -44.3* | -5.8 | 20.9 | -0.2 | 0.5
O=C(Nc1ccc(Cl)cc1)Nc1csc([N+](=O)[O-])c1 | -44.6* | -8.9 | 18.9 | -10.7 | 0.4
O=S(=O)(NCC(c1ccco1)S(=O)(=O)c1cccs1)c1ccc(F)c(C(F)(F)F)c1 (centres undefined) | . | -4.6 | 2.5 | -2.2 | 6.6
SMILES | D1 antag | TRHR enhancer | D1 agonist | D1 PAM | TRHR ag
COc1cc(Cl)c(NC(=O)c2cc3ccccn3n2)c(OC)c1 | -9.7 | 4.1 | 0.8 | 7.8 | -0.4
CN1CCN(c2ccc(C(F)(F)F)cc2NC(=O)Nc2ccccc2)CC1 | -7.2 | -3.4 | 72.9* | -5.8 | 0.0
Nc1nonc1-n1nnc(C(=O)N/N=C/c2ccncc2)c1CSc1ccc(Cl)cc1 | -27.9 | -7.2 | 5.2 | -6.5 | 0.1
Cn1c(=O)c2c(ncn2CC(COCc2ccccc2)OCc2ccccc2)n(C)c1=O (centres undefined) | -55.2* | -3.0 | 0.8 | -4.0 | -0.2
COc1ccc(NS(=O)(=O)c2ccc(NC(=O)c3ccccn3)cc2)cc1 | -39.5* | 3.5 | 11.0 | -9.0 | 0.1
Cc1ccc(NC(=O)CCCCCN2C(=O)c3ccccc3C2=O)nc1 | -31.7* | 1.6 | 0.9 | -9.4 | -0.5
O=C(Nc1ccccc1OC(F)F)c1oc2ccccc2c1COc1ccccc1 | -8.1 | -3.6 | 32.0* | -1.9 | 2.7
Cc1ccc(Cn2cnc3c(oc4ccccc43)c2=O)cc1 | -2.1 | -5.5 | 3.9 | -1.4 | -0.2
O=C(O)Cc1sc(Nc2ccc(Cl)cc2)nc1-c1cccs1 | -16.3 | 4.5 | 9.3 | -7.0 | 4.4
O=C(NCC(c1ccco1)S(=O)(=O)c1cccs1)c1ccc(C(F)(F)F)cc1 (centres undefined) | 0.6 | -2.4 | 1.4 | 1.2 | -0.4
COc1ccc(C(=O)N[C@H](C(=O)NCC2CCCCC2)C(C)C)cc1 | -23.3 | -1.4 | 159.8* | 1.7 | -0.7
COc1cc(NC(=O)CCNS(=O)(=O)c2ccc3c(c2)CCN3C(=O)C2CC2)cc(OC)c1 | 4.5 | 45.5* | 0.0 | -3.7 | 0.2
Cc1ccc(N2CCN(C(=O)NCc3noc4ccccc34)CC2C)cc1 (centres undefined) | 2.6 | 3.7 | 2.6 | -6.9 | 0.4
COc1ccc(C)cc1NC(=O)c1cc(S(=O)(=O)NCCC2=CCCCC2)ccc1F | 5.4 | 6.9 | 1.7 | -1.0 | 0.6
COc1cccc(N2CC(NC(=O)C(c3ccccc3)c3ccccc3)CC2=O)c1 (centres undefined) | . | -2.7 | -1.0 | 0.8 | -0.6
O=C(NC1CCCc2c1cnn2-c1ccccc1F)c1ccccn1 (centres undefined) | -37.9* | 4.5 | 10.5 | -3.1 | -0.7
COc1ccc(NC(=O)CNC(=O)c2ccco2)cc1 | -0.9 | -3.4 | 5.0 | -4.3 | 1.4
Oc1ccc(/C=N/N(c2ccccc2)c2ccccc2)c(O)c1O | -9.3 | -1.8 | 1.2 | -4.2 | 0.6
c1ccc2[nH]c3cc4ncnc4cc3nc2c1 | -0.8 | 9.7 | 32.9* | 3.2 | 14.4
O=C(CCN1C(=O)COc2ccccc21)NCCCN1CCN(c2ccccc2F)CC1 | -39.8* | -2.9 | 0.1 | -5.0 | 0.6
CCOC(=O)c1c(C)oc2ncnc(N3CCN(c4ccccc4OC)CC3)c12 | -6.8 | 25.7 | 0.4 | -4.0 | -1.6
